Source: PubChem BioAssay (EPA / NIEHS)
Inconclusive results are not listed. Active and inactive are the calls of the source. How the source made its calls: active means hit-call score of the fitted dose curve at least 0.9, where 1 is the maximum; inconclusive means response in the unintended direction; inactive means score below 0.9.

System: not listed separately
Test: TOX21_p53_BLA_p3_viability: Viability Assessment in the Tox21 HCT-116 p53 Agonism Beta-lactamase Assay, Phase 3 (AID 2283593);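 further: cells exposed to compound for 16 h before reading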
Method in brief: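 HCT-116 cells (4000/well) rested 5 h at 37C, then got DMSO compounds by pin tool (217-fold dilution) for 16 h at 37C, 5% CO2. After the bla read, CellTiter-Glo was added and luminescence read at 30 min, room temperature.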

Structure (SMILES) | outcome | AC50
ClC(Cl)(Cl)Cl | inactive | –
[O]=[Cd] | inactive | –
ClC(Br)Br | inactive | –
O=NN1CCN(N=O)CC1 | inactive | –
CCCCN=C=O | inactive | –
F/C(COc1ccc2c(c1)[nH]c1ccccc12)=C1/CN2CCC1CC2 | inactive | –
CCOP(=S)(OCC)Oc1cnc2ccccc2n1 | inactive | –
O=C(Nc1ccccc1)N(Cc1ccc(Cl)cc1)C1CCCC1 | inactive | –
CCCCCCCCCCCCCCCCCCn1cc[n+](C)c1 | inactive | –
C=CC1CC=CCC1 (stereo not given) | inactive | –
O=C(O)C(Cl)Br (stereo not given) | inactive | –
[H+].[H+].[Hg+2].[O-]B([O-])[O-].[c-]1ccccc1 | – | 0.975 µM (active)
O=C(O)CC(Cl)C(=O)O (stereo not given) | inactive | –
CCNC1(c2cccs2)CCCCC1=O (stereo not given) | inactive | –
NC1(c2ccccc2)CCCCC1 | inactive | –
C[C@@H](CO)NC(=O)[C@@H]1C=C2c3cccc4[nH]cc(c34)C[C@H]2N(C)C1 | inactive | –
NCC(O)c1cccc(O)c1 (stereo not given) | inactive | –
CC[N+](C)(CC)CCOC(=O)C(O)(c1ccccc1)c1ccccc1 | inactive | –
COc1cc(N)c(Cl)cc1C(=O)NC1CN2CCC1CC2 (stereo not given) | inactive | –
CN1C(=O)NC(=O)C(C)(C2=CCCCC2)C1=O (stereo not given) | inactive | –

Structure (SMILES) | outcome | AC50
NC(=O)CS(=O)C(c1ccccc1)c1ccccc1 (stereo not given) | inactive | –
CC(C)CCON=O | inactive | –
C[C@@H]1CN(C2CCC(C#N)(c3ccc(F)cc3)CC2)CC[C@]1(C(=O)O)c1ccccc1 (stereo not given in full) | inactive | –
CC[C@H](OC(C)=O)C(C[C@H](C)NC)(c1ccccc1)c1ccccc1 | inactive | –
O=NN1CCNCC1 | inactive | –
OCCSCSCCO | inactive | –
C(CCOCC1CO1)COCC1CO1 (stereo not given) | inactive | –
O=C(N/N=C/c1ccc([N+](=O)[O-])o1)c1cc([N+](=O)[O-])cc([N+](=O)[O-])c1O | inactive | –
O=[N+]([O-])C(Br)Br | inactive | –
O=C/C=C/c1ccco1 | inactive | –
COc1ccc2c(c1OC)CN1CCc3cc4c(cc3C1C2)OCO4 (stereo not given) | inactive | –
O=C(N[C@@H]1N=C(c2ccccc2F)c2cccc3c2N(CC3)C1=O)c1cc2ccccc2[nH]1 | inactive | –
O=C(NC(=O)c1ccccc1Cl)Nc1ccc(OC(F)(F)F)cc1 | inactive | –
C[C@@H]1CC[C@H]2[C@@H](C)C(=O)O[C@@H]3O[C@@]4(C)CC[C@@H]1[C@]32OO4 | inactive | –
CC(C)(C)NCC(O)c1ccccc1Cl (stereo not given) | inactive | –
COC(=O)[C@]12CCC(C)(C)C[C@H]1[C@H]1C(=O)C=C3[C@@]4(C)C=C(C#N)C(=O)C(C)(C)[C@@H]4CC[C@@]3(C)[C@]1(C)CC2 | – | 1.37 µM (active)
C[C@]12CCC(=O)C[C@@H]1CC[C@@H]1[C@@H]2CC[C@@]2(C)[C@H]1CC[C@]2(C)O | inactive | –
Clc1ccc(CSC(Cn2ccnc2)c2ccc(Cl)cc2Cl)cc1 (stereo not given) | inactive | –
N#CC(C#N)=Cc1cc(O)c(O)c(O)c1 | inactive | –
CCCCCCCCCCCCCC[P+](CCCCCC)(CCCCCC)CCCCCC (tested in a mixture with another compound) | – | 24.1 µM (active)

Molecular target: Cellular tumor antigen p53 (Homo sapiens) (UniProt P04637)
Sequence (P04637 whole entry, looked up): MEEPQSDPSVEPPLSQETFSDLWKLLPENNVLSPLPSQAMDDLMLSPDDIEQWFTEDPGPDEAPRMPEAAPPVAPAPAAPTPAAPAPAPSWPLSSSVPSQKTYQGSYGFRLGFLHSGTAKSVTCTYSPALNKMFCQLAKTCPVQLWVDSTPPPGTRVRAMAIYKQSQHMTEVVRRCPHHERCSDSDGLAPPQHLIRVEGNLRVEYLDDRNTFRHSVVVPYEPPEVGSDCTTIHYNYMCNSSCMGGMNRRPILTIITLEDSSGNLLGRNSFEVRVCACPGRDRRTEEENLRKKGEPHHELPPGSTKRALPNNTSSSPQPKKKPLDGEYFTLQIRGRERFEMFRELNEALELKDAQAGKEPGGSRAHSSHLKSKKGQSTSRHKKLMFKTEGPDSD
Test: TOX21_p53_BLA_p3_ratio: Tox21 HCT-116 p53 Agonism Beta-lactamase Assay, Ratio, Phase 3 (AID 2283596)
Method in brief: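 Cells were seeded at 4000/well, rested 5 h at 37C, then dosed with DMSO compound solutions (217-fold dilution) for 16 h. CCF4-AM substrate was loaded for 2 h at room temperature, and the 460/530 nm emission ratio was fitted for gain of signal versus DMSO.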

Structure (SMILES) | outcome | AC50
ClC(Cl)(Cl)Cl | inactive | –
[O]=[Cd] | inactive | –
ClC(Br)Br | inactive | –
O=NN1CCN(N=O)CC1 | inactive | –
CCCCN=C=O | inactive | –
F/C(COc1ccc2c(c1)[nH]c1ccccc12)=C1/CN2CCC1CC2 | inactive | –
CCOP(=S)(OCC)Oc1cnc2ccccc2n1 | inactive | –
O=C(Nc1ccccc1)N(Cc1ccc(Cl)cc1)C1CCCC1 | inactive | –
CCCCCCCCCCCCCCCCCCn1cc[n+](C)c1 | inactive | –
C=CC1CC=CCC1 (stereo not given) | inactive | –
O=C(O)C(Cl)Br (stereo not given) | inactive | –
[H+].[H+].[Hg+2].[O-]B([O-])[O-].[c-]1ccccc1 | – | 1.17 µM (active)
O=C(O)CC(Cl)C(=O)O (stereo not given) | inactive | –
CCNC1(c2cccs2)CCCCC1=O (stereo not given) | inactive | –
NC1(c2ccccc2)CCCCC1 | inactive | –
C[C@@H](CO)NC(=O)[C@@H]1C=C2c3cccc4[nH]cc(c34)C[C@H]2N(C)C1 | inactive | –
NCC(O)c1cccc(O)c1 (stereo not given) | inactive | –
CC[N+](C)(CC)CCOC(=O)C(O)(c1ccccc1)c1ccccc1 | inactive | –
COc1cc(N)c(Cl)cc1C(=O)NC1CN2CCC1CC2 (stereo not given) | inactive | –
CN1C(=O)NC(=O)C(C)(C2=CCCCC2)C1=O (stereo not given) | inactive | –

Structure (SMILES) | outcome | AC50
NC(=O)CS(=O)C(c1ccccc1)c1ccccc1 (stereo not given) | inactive | –
CC(C)CCON=O | inactive | –
C[C@@H]1CN(C2CCC(C#N)(c3ccc(F)cc3)CC2)CC[C@]1(C(=O)O)c1ccccc1 (stereo not given in full) | inactive | –
CC[C@H](OC(C)=O)C(C[C@H](C)NC)(c1ccccc1)c1ccccc1 | inactive | –
O=NN1CCNCC1 | inactive | –
OCCSCSCCO | inactive | –
C(CCOCC1CO1)COCC1CO1 (stereo not given) | – | 65.2 µM (active)
O=C(N/N=C/c1ccc([N+](=O)[O-])o1)c1cc([N+](=O)[O-])cc([N+](=O)[O-])c1O | inactive | –
O=[N+]([O-])C(Br)Br | inactive | –
O=C/C=C/c1ccco1 | inactive | –
COc1ccc2c(c1OC)CN1CCc3cc4c(cc3C1C2)OCO4 (stereo not given) | inactive | –
O=C(N[C@@H]1N=C(c2ccccc2F)c2cccc3c2N(CC3)C1=O)c1cc2ccccc2[nH]1 | inactive | –
O=C(NC(=O)c1ccccc1Cl)Nc1ccc(OC(F)(F)F)cc1 | inactive | –
C[C@@H]1CC[C@H]2[C@@H](C)C(=O)O[C@@H]3O[C@@]4(C)CC[C@@H]1[C@]32OO4 | inactive | –
CC(C)(C)NCC(O)c1ccccc1Cl (stereo not given) | inactive | –
COC(=O)[C@]12CCC(C)(C)C[C@H]1[C@H]1C(=O)C=C3[C@@]4(C)C=C(C#N)C(=O)C(C)(C)[C@@H]4CC[C@@]3(C)[C@]1(C)CC2 | – | 15.3 µM (active)
C[C@]12CCC(=O)C[C@@H]1CC[C@@H]1[C@@H]2CC[C@@]2(C)[C@H]1CC[C@]2(C)O | inactive | –
Clc1ccc(CSC(Cn2ccnc2)c2ccc(Cl)cc2Cl)cc1 (stereo not given) | inactive | –
N#CC(C#N)=Cc1cc(O)c(O)c(O)c1 | inactive | –
CCCCCCCCCCCCCC[P+](CCCCCC)(CCCCCC)CCCCCC (tested in a mixture with another compound) | – | 33.5 µM (active)
